Hits are enriched below; roughly 2.8% of the tested compounds scored in any of these assays.
Pol iota inh – qHTS for Inhibitors of Polymerase Iota; DNA polymerase iota (Homo sapiens), Q9UNA4; Pol iota fluorescent replication assay, 10 min; Potency, µM (top dose mostly 115 µM), hits mostly inhibitors; hit rate 1% among 390,000; AID 588590, 2011
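Pol iota at 10 nM preincubated 15 min with compounds at room temperature; reaction started with fluorescent substrate, 50 nM final. Fluorescence read kinetically at 0 and 10 min; buffer-only wells as negative control.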
FEN1 inh – qHTS Assay for the Inhibitors of Human Flap endonuclease 1 (FEN1) | Recombinant FEN1 flap cleavage, fluorescence, 15 min | AID 588795, 2011 | Potency, µM (highest dose often 114 µM), hits mostly inhibitors | hit rate 0.35% among 390,000; further: nearly all actives have a fitted effect of over 65% in size
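With each library titrated from low to high concentration, compounds met 10 nM FEN1 for 15 min at room temperature before 50 nM substrate was added; readings at 0 and 15 min fed four-parameter Hill curve fits.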
Pol eta inh-1 – qHTS for Inhibitors of Polymerase Eta | DNA polymerase eta (Homo sapiens), Q9Y253 | recombinant Pol eta, fluorescent DNA replication assay | Potency, µM (highest dose often 114 µM), most hits filed as inhibitors | hit rate 1.2% among 390,000 | AID 588591, 2011
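Fluorescent replication assay: 50 nM final substrate added after a 15 min room-temperature compound preincubation with 10 nM enzyme. Signal taken at 0 min and again at 10 min.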
Pol kappa inh-1 – qHTS for Inhibitors of Polymerase Kappa. DNA polymerase kappa (Homo sapiens), Q9UBT6. purified Pol kappa, fluorescent DNA synthesis assay, 10 min. Potency, µM (top dose mostly 107 µM), most hits filed as inhibitors. hit rate 0.53% among 400,000. AID 588579, 2011
Target sequence (Q9UBT6 whole entry, looked up): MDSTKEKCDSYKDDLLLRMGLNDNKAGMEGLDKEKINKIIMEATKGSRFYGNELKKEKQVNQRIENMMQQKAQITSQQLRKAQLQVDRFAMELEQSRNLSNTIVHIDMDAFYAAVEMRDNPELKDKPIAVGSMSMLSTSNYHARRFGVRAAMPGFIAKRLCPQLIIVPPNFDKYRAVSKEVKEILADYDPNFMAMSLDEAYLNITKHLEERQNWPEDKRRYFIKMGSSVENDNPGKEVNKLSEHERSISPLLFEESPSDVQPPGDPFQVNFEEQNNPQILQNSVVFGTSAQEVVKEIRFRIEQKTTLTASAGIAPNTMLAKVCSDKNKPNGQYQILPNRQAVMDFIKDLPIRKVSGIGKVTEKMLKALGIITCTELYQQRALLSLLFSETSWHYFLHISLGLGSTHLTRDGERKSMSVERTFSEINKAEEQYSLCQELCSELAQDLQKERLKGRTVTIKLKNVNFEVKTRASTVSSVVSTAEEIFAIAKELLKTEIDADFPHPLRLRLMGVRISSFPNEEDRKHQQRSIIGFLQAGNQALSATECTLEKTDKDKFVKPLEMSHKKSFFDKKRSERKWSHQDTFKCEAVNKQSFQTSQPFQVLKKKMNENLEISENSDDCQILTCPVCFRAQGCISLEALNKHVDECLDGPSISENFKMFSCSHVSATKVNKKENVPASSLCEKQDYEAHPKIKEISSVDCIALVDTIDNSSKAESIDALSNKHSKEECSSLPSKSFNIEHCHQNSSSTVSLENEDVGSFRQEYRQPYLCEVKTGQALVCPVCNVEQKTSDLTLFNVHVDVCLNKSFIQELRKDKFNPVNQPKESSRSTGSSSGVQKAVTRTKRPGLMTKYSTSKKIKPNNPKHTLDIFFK
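Readout: fluorescence, taken kinetically at 0 and 10 min. Conditions: 10 nM Pol kappa, 15 min RT compound preincubation, 50 nM substrate final. Controls: enzyme-free buffer wells.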
POLB inh – qHTS Assay for Inhibitors of DNA Polymerase Beta; Pol beta primer extension/strand displacement, fluorescence kinetic; Potency, µM (doses to about 114 µM), actives largely listed as inhibitors; hit rate 1.3% among 340,000; P06746
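Preincubation: enzyme (10 nM) with compound, 15 min, RT. Reaction: substrate added to 50 nM final. Reads: 0 and 10 min. Analysis: normalized, Hill fit.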
PI5P4Ka inh – qHTS for Inhibitors of phosphatidylinositol 5-phosphate 4-kinase (PI5P4K); Phosphatidylinositol 5-phosphate 4-kinase type-2 alpha (Homo sapiens), P48426; PI5P4Kalpha enzyme, ADP-Glo luminescence, 60 min; stronger effect = lower value; max response, %; hit rate 1.2% among 330,000; AID 652105, 2013; active means max response of -50% or lower; inconclusive means between -30% and -50%; inactive means -30% or higher; further: value at the top dose of about 77 µM
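Human PI5P4Kalpha with substrate in 0.038 M HEPES pH 7.4, 0.28 mM EGTA, 0.1% CHAPS, 5% DMSO; reaction started with 5 microM ATP (final), 60 min at room temperature. ADP formed read by ADP-Glo luminescence.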
Pol kappa inh-2 – qHTS for Inhibitors of Polymerase Kappa: Confirmatory Assay for Cherry-picked Compounds | shares compounds with Pol eta inh-1 | purified Pol-kappa, fluorescent strand-displacement substrate | Potency, µM, usual class: inhibitors | hit rate 76% among 920 | AID 720501, 2013
Pol eta inh-2 – qHTS for Inhibitors of Polymerase Eta: Confirmatory Assay for Cherry-picked Compounds; shares compounds with Pol eta inh-1; Pol eta primer extension, TAMRA/BHQ fluorescence, 10 min; Potency, µM, usual class: inhibitors; hit rate 64% among 2,600
Numbers stand for hits; - = inactive; ? = inconclusive; . = no result given; [ ] = another dose, or the depositor's remark. Unless noted, the call rests on the fitted dose curve; in most records, active means well fitted curve in the direction sought with a large enough effect; inconclusive means small, poorly fitted or top-dose-only effect, or another doubt; inactive means no such curve, though single readings can be large; an effect the other way counts as inactive or inconclusive.

SMILES	Pol iota inh	FEN1 inh	Pol eta inh-1	Pol kappa inh-1	POLB inh	PI5P4Ka inh	Pol eta inh-2	others
CCOC(=O)c1c2c(n(Cc3ccccc3)c1C)C(=O)C(=O)c1ccccc1-2	40µM	-	8.9µM	-	.	-	85
O=C(CSc1nc(-c2ccccc2)nc2ccc(F)cc12)Nc1cccc(C(=O)O)c1	?	?	79.4µM	-	?	-50.1	.	Pol kappa inh-2=?
CCCCCCCCNC(=S)NCCN1CCCCC1	?	-	-	-	-	-	.
C/C(N)=C(/C#N)C(=O)CSc1nnnn1-c1ccccc1	?	-	16µM	-	35µM	?	27
Cc1ccc(C)c(Nc2nc3c(S(=O)(=O)c4ccc(C(C)C)cc4)nnn3c3ccsc23)c1	-	-	-	-	-	.	.
COc1cccc(NC(=O)Cn2c(CCC(=O)O)ccc2-c2cccs2)c1	-	-	-	-	-	-	.
CO[C@@]1(NC(=O)C2SC(=C(C(N)=O)C(=O)O)S2)C(=O)N2C(C(=O)O)=C(CSc3nnnn3C)CS[C@@H]21 (stereo partly specified)	11.2µM	-	-	44.7µM	.	-	30.1
CCN(CC)c1ccc(/C=N/NC(=O)OC(C)(C)C)cc1	-	-	-	-	-	-	.
COc1cc(/C=C2/C(=O)NN(c3cccc(C)c3)C2=O)cc([N+](=O)[O-])c1O	?	-	22µM	?	?	-62	?
CC(C)c1ccc(NS(=O)(=O)c2ccc3[nH]cc(C(=O)N4CCCC4)c(=O)c3c2)cc1	79µM	-	?	?	?	.	43
CC(C)(C)NC(=O)CSc1nnc(-c2ccccc2)c(-c2ccccc2)n1	-	-	-	-	-	-	.
CCCN1CCN(CCCNC(=O)c2ccccc2NC(=O)C2=C(C)OCCS2)CC1	-	-	-	-	-	-	.
Cc1cc(OCCCSc2nc(-c3ccc(C(C)(C)C)cc3)nc3cc(=O)[nH]n23)ccc1Cl	?	?	79.4µM	?	39.8µM	.	?
CCCCN1C(=O)/C(=C/C=C2\Oc3ccccc3N2CC)SC1=S	?	?	?	-	-	-	.
O=C(O)c1ccc(C=C(c2nc3ccccc3s2)c2nc3ccccc3s2)cc1	?	-	39.8µM	-	-	-	?
O=C(CSc1nc2c(c(=O)[nH]1)CCCC2)Nc1ccc(Br)cc1	-	-	.	-	-	.	.
COc1ccnc(Oc2ccccc2)c1C(N)=O	-	-	-	-	-	-	.
Oc1c(Br)cc(/C=N/Nc2ccc(Cl)nn2)cc1Br	?	?	22.4µM	?	50.1µM	-92.7	84.9
CC(=O)NNC(=O)CSc1nnc(-c2ccccc2)c(-c2ccccc2)n1	?	?	14.1µM	?	-	-	7.57	Pol kappa inh-2=18.9
COc1ccccc1Nc1c2c(nc3ccc(NC(=O)/C=C/c4cccc(OC)c4OC)cc13)CCCC2	-	-	-	?	-	.	.	Pol kappa inh-2=0.84
Cc1ccccc1NS(=O)(=O)c1ccc2[nH]cc(C(=O)N3CCCC3)c(=O)c2c1	?	-	89µM	-	?	.	?
CC(C)COC(=O)c1cc(-c2ccc(/C=N/n3cnnc3)o2)ccc1Cl	-	-	-	-	?	-	.
COc1ccc(CN(C)C[C@H]2OCCCC[C@@H](C)Oc3ccc(NS(C)(=O)=O)cc3C(=O)N([C@H](C)CO)C[C@@H]2C)cc1	.	.	-	.	.	-	.
Nc1ccccc1C(=O)NCc1ccco1	-	-	-	-	-	-	.
CC1=NOC(=O)/C1=C\c1ccc(-c2cccc(Cl)c2)o1	?	50.1µM	20µM	-	?	?	?
